# Compound activity: PubChem BioAssay, National Center for Advancing Translational Sciences (NCATS)
# This is a sample that favours compounds with a hit; in the whole collection about 14% have one here.
# MARV entry inh: Marburg virus entry inhibition; Marburg virus pseudotyped entry inhibition, cell reporter; Potency, µM (top dose mostly 37.8 µM), without a hit: at the top dose activity change, negative = inhibition, hits mostly inhibitors; hit rate 1.8% among 300,000; AID 540276; calls by dose curve; tested in HEK293 cells; note: potency is the fitted concentration of half-maximal effect
# HCV inh: blocks hepatitis C virus; hit rate 3.4% among 340,000; Potency, µM (doses to about 41.8 µM), for the others: at the highest dose activity change, negative = inhibition, actives largely listed as inhibitors; Huh7.5.1 HCVcc-Cre infection, luciferase reporter, 44 h; note: potency is the fitted concentration of half-maximal effect
#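 Reporter virus HCVcc-Cre (~0.5 moi) infects cells exposed to compound; seeding density 1,000 cells/well with 4 h settling beforehand. Luminescence, 15 sec read, taken 44 h post-infection following a 15 min RT substrate incubation.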
# Pf growth 96h: P. falciparum growth inhibition at 96 hours. P. falciparum luciferase reporter growth, 96 h. AID 504834. Potency, µM (titrated, usually from 28.7 µM), for the others: at the highest dose activity change, negative = inhibition, usual class: inhibitors. hit rate 6.9% among 320,000; note: potency is the fitted concentration of half-maximal effect
#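 Delayed-death screen, second-generation endpoint: infected erythrocytes, 2% hematocrit, 0.05% parasitemia final; 96 hours at 37 C, 5% CO2; luciferase detection reagent; luminescence decrease equals reduced growth.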
# HCMV antiviral: inhibitors of human cytomegalovirus; hit rate 4.5% among 410,000; HFF cells, HCMV-luciferase reporter, 72 h; hits give low values; activity change, negative = inhibition, % at 57.5 µM; in the data active = activity change below about -60%; inconclusive = no clear call, values can overlap the other calls; inactive = above about -39%
#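 After 16 h attachment at 37C, HFF cells received test compound and HCMV-luciferase (1 PFU/cell); reporter luminescence read 72 h later, data normalized against buffer-only and known inhibitor Salinomycin.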
# LASV entry inh: blocks Lassa virus binding to or entry into cells; Lassa virus pseudotype entry inhibition, cell reporter; Potency, µM (top dose mostly 37.9 µM), for inactives: top-dose activity change, negative = inhibition, hits mostly inhibitors; hit rate 1.2% among 300,000; AID 540256; calls by dose curve; tested in HEK293 cells; note: potency is the fitted concentration of half-maximal effect; nearly all actives have a fitted effect of over 50% in size
# Pf growth 48h: P. falciparum growth inhibition at 48 hours (one generation) | hit rate 5.9% among 310,000 | P. falciparum luciferase growth in erythrocytes, 48 h | Potency, µM (titrated, usually from 28.7 µM), inactives show top-dose activity change, negative = inhibition, usual class: inhibitors; note: potency is the fitted concentration of half-maximal effect
#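 Luminescence readout; reporter = integrated firefly luciferase in P. falciparum. RBC culture at 2% hematocrit, 0.1% parasitemia final, 37 C/5% CO2; decreased signal taken as growth inhibition.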
# Starred values were filed as active, the others as inactive; ? = inconclusive; . = no result shown; + = active, no number; [ ] = dose if it differs, or a comment. Unless noted, calls come from the whole dose curve; as a rule, active = well fitted inhibition curve with a large enough effect; inconclusive = small, poorly fitted or top-dose-only effect, or another doubt; inactive = no such curve, though single readings can be large or run the other way. % is set by controls: 0 for no effect and ±100 for the full control effect.
SMILES,MARV entry inh,HCV inh,Pf growth 96h,HCMV antiviral,LASV entry inh,Pf growth 48h
Cc1ccc(-c2cc(C(=O)N/N=C\c3cnn(C)c3C)c3ccccc3n2)cc1C,-24.0%,-19.6%,?,-30.9,11.2µM*,.
COc1cc(C(=O)n2nc(-c3ccco3)nc2NCc2ccc(Cl)cc2)cc(OC)c1OC,?,.,.,27.7,?,.
O=C1S/C(=C\c2ccc(N3CCOCC3)o2)C(=O)N1Cc1c(F)cccc1Cl,-15.2%,?,11.7µM*,9.4,-13.7%,?
COc1ccc(CNC(=O)c2cc3cc(S(=O)(=O)N4CCCCC4)ccc3n2C)c(OC)c1,.,.,.,9.0,?,.
CC1CCN(S(=O)(=O)c2ccc3c(c2)N(CC(=O)NCC(C)c2ccccc2)C(=O)CO3)CC1 (stereo not drawn),-13.1%[46.1 µM],.,.,-6.6,-15.2%[46.1 µM],.
CCc1ccccc1N(C(=O)c1snc(C(N)=O)c1N)C(C(=O)NCC1CCCO1)c1ccc(C)o1 (stereo not drawn),?,?,9.28µM*,-21.5,?,?
O=[N+]([O-])c1ccc(Cl)c(/C=N/Nc2nc(N3CCOCC3)nc(N3CCOCC3)n2)c1,0.0517µM*,?,-23.6%,19.0,-12.7%,.
Cc1ccc(CN2CCSc3ccc(C(=O)NC4CCN(Cc5ccccc5)CC4)cc32)cc1,?,8.91µM*,11.0%,-20.2,?,?
Cc1cc(OCC(=O)NNC(=O)c2cnccn2)cc(C)c1Cl,.,-29.8%,11.7µM*,2.1,.,?
CCCNC(=O)C1(C)CCN(Cc2ccc(C(=O)OCC)cc2)C1 (stereo not drawn),.,.,.,-0.7,.,.
COC(=O)CC1=C(C(=O)OC)[C@H](c2cccc(OCC(N)=O)c2)C(C#N)=C(N)O1,-29.8%,.,.,.,.,.
O=c1c(N2CCN(c3ccc(F)cc3)CC2)csc2ccc(F)cc12,.,.,.,-8.4,-19.1%[46.1 µM],.
Cc1ccc(Cc2nc3ccccc3nc2SCC(=O)N2CCC(C)CC2)cc1,.,.,.,8.9,-9.0%[46.1 µM],.
COC(=O)[C@H](Cc1ccccc1)NC(=O)O[C@@H]1C(=O)c2cc(Br)ccc2O[C@H]1c1ccc2c(c1)OCO2,0.4%[14.2 µM],.,.,.,.,.
Cc1ccsc1C(=O)C1CCCN(Cc2cccn2-c2ccccn2)C1 (stereo not drawn),5.62µM*,-23.1%,6.7%,-66.2*,?,?
CCOCCCNC(=O)c1cccc(NC(=O)C2=C(C)OCCS2)c1,-6.9%[46.1 µM],-3.3%,?,4.5,19.5%[46.1 µM],-29.5%
Cc1ccccc1CN1C(=O)C(O)(CC(=O)c2cccc(Br)c2)c2ccccc21 (stereo not drawn),.,.,.,?,-23.7%[46.1 µM],.
COc1ccc(CN(C(=O)c2snc(C(N)=O)c2N)C(C)C(=O)NCc2ccc(F)cc2)cc1 (stereo not drawn),2.3%[46.1 µM],?,?,-12.4,.,?
O=C1/C(=C/c2ccncc2)N2CCC1CC2,?,-11.6%,216.3%,3.8,?,3.1%
CN(Cc1ccccc1)C(=O)[C@@H]1CCCN1C(=O)[C@@H]1CCCN1C(=O)c1cccs1,.,.,.,10.0,.,.
CCOc1ccc(NC(=O)CCc2nnc3ccc(N4CCC(C)CC4)nn23)cc1,-26.7%[46.1 µM],-8.9%,?,?,?,9.28µM*
O=C(O)COc1ccccc1/C=N/NC(=O)c1cc(-c2ccccc2)nc2ccccc12,-5.5%,12.4%,2.8%,+,4.1%,-5.4%
C=C(C)CCN1C(=O)NC(c2ccccc2)C(C(C)=O)=C1C (stereo not drawn),7.2%[14.2 µM],.,.,.,?,.
O=C(Nc1ccc(F)cc1F)c1c(C(F)(F)F)ccnc1Oc1cccc(C(F)(F)F)c1,-27.3%[46.1 µM],-1.2%,10.4µM*,11.7,?,14.7µM*
C[C@@H](c1ccccc1)N1C[C@H](COCc2ccccc2)Oc2cc(N3CCC[C@@H]3CO)ccc2S1(=O)=O,.,.,.,7.1,.,.
SMILES,MARV entry inh,HCV inh,Pf growth 96h,HCMV antiviral,LASV entry inh,Pf growth 48h
N=C1c2ccccc2CN1c1ccc(F)c([N+](=O)[O-])c1,-5.4%[46.1 µM],-11.1%,?,-34.0,-22.8%,11.7µM*
Cc1cc(N2CCOCC2)nc2ccc(NC(=S)NC(C)C)cc12,.,?,23.8%,26.0,.,0.6%[0.00184 µM]
Cc1nn(CC(=O)N/N=C/c2ccc3c(c2)OCO3)c(C)c1Br,3.8%,10.6%,0.0%,-11.0,1.4%,-9.2%
C[C@@H]1C=CCC(=O)N[C@@H](c2ccccc2)[C@H](C)C=CCC(=O)N[C@@H]1c1ccccc1,12.4%[14.2 µM],.,.,.,?,.
Cn1cc(C(=O)N/N=C/c2ccc(Br)c([N+](=O)[O-])c2)c2ccccc21,-3.0%[46.1 µM],?,?,?,-0.3%,?
COC(=O)CC1Oc2ccccc2-n2cc(-c3ccc(Cl)cc3)nc21 (stereo not drawn),18.0%[46.1 µM],.,.,-19.3,0.0%[46.1 µM],.
COc1cc(NC(=O)c2noc3c2CCC3)c(OC)cc1Cl,-3.1%,?,462.5%,77.6,-1.9%,2.62µM*
COCCOC(=O)c1c(C)oc2ccc(O)c(CN3CCC(C)CC3)c12 (tested in a mixture with another compound),?,-17.8%,.,-4.0,-27.5%[46.1 µM],.
ClCCN(CCCl)c1ccc(-n2cnc3c(Cl)ncnc32)cc1,?,12.6µM*,.,-18.8,?,.
O=C(Cn1cc(SCc2ccc(Cl)cc2)c2ccccc21)N1CCCC1,.,.,.,41.7,10.8%[46.1 µM],.
Cc1nc2ccc(NC(=O)c3ccccc3)cc2c(=O)n1Cc1ccc(F)cc1,.,.,.,-73.1*,.,.
O=C(CN1C(=O)COc2ccc(S(=O)(=O)N3CCCCC3)cc21)NCCc1ccc(Cl)cc1,.,.,.,?,-18.8%[46.1 µM],.
COc1cccc(NC(=O)c2cc([N+](=O)[O-])ccc2NCc2cccnc2)c1,?,?,?,0.4,0.2%,10.4µM*
Cn1nc(C(F)(F)F)c(-c2ccc(F)cc2)c1NC(=O)Nc1ccc(F)cc1,?,?,0.465µM*,?,-3.6%,0.828µM*
Nc1cccc2c1Cc1cc([N+](=O)[O-])ccc1-2,3.7%,-15.6%,.,-100.6*,24.9%,.
Cc1cccc(C2NC(=O)c3c(sc4c3CCN(C)C4)N2)c1O (stereo not drawn),.,.,.,40.6,4.3%[46.1 µM],.
COc1ccc(-c2cc(C(F)(F)F)nc(S(=O)(=O)CCCC(=O)Nc3ccccc3C(F)(F)F)n2)cc1OC,-19.4%[46.1 µM],.,.,-99.7*,0.1%[46.1 µM],.
OC(CN1CC=C(/C=C/c2ccc(Br)cc2)CC1)c1ccccc1 (stereo not drawn),11.2µM*,?,-29.2%,10.0,-32.7%[46.1 µM],?
CC(=O)N1N=C(c2c(O)n(C)c(=O)n(C)c2=O)CC1c1ccccc1 (stereo not drawn),-3.2%,-0.3%,2.62µM*,-0.6,-16.6%,3.7µM*
Cc1cc(Br)cc(/C=N/NC(=O)c2ccc3c(c2)OCO3)c1O,.,?,13.1µM*,-102.8*,.,13.1µM*
CCOC(=O)c1c(NC(=O)C(=O)N/N=C/c2ccccc2O)sc2c1CCCCC2,?,?,0.928µM*,-20.0,-1.6%,0.657µM*
CCOc1c(Cl)cc(CNC(C)C(O)c2ccccc2)cc1OC (stereo not drawn),.,-17.9%,21.8%,?,.,1.47µM*
CC1(O)CC2CC1C(C(=O)O)C2C(=O)O (stereo not drawn),4.2%,22.7%,.,-11.7,15.0%,.
